Bioassay records as filed in PubChem.
p53null 39C tox = kills p53 null cells at the nonpermissive temperature; hit rate 0.97% among 55,000; H1299 p53-null (neo) cells, 39C, ATPlite viability, 24 h; Potency, µM (titrated, usually from 46.1 µM), without a hit: at the highest dose activity, negative = cell killing, actives largely listed as cytotoxic; AID 904;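 also: potency is read from the fitted curve at half-maximal effect; 0% = DMSO only and -100% = full killing by 100 µM tamoxifen; nearly all actives have a fitted effect of over 50% in size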
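Following overnight plating at 37C (600 cells/well), H1299-neo or H1299-p53A138V cells are dosed up to 46 uM. Incubation lasts 24 hr at 39C before ATP detection.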
PMP22 txn = modulators of PMP22 gene transcription in S16 Schwann cells; S16 Pmp22-F2sN Schwann cells, FLuc/NLuc coincidence luminescence, 24 h; Potency, µM (top dose mostly 57.5 µM), for the others: at the highest dose activity change, negative = inhibition, usual class: inhibitors; hit rate 2% among 43,000; AID 1508649; active = clear falling dose curves in both reporters; inconclusive = both reporters move, but less clearly or upward; inactive = either reporter flat; the % is the NLuc reporter signal; also: potency is read from the fitted curve at half-maximal effect; % is scaled to controls: 0 for no effect and ±100 for the full control effect
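Rat S16 Pmp22-F2sN cells, 500-1,000/well in phenol red-free DMEM + 10% FBS, compound-treated 24 h (37C, 5% CO2). Luminescence: FLuc read, Stop&Glo added, NLuc read.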
mTORC1 inh = mTORC1 pathway inhibition measured by phospho-rpS6 | Tsc2-/- p53-/- MEF, phospho-rpS6 immunofluorescence/PI, 24 h | hit rate 0.78% among 44,000 | Potency, µM (highest dose often 38.3 µM), inactives show at the highest dose activity change, negative = inhibition, actives largely listed as inhibitors;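 also: potency is read from the fitted curve at half-maximal effect; plate controls were DMSO for no effect and rapamycin for full effect; nearly all actives have a fitted effect of over 50% in size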
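Cell-based qHTS: Tsc2-/- p53-/- MEF, 24 h cpd, 37 °C; fix/perm, anti-phospho-S6 Alexa-488 + PI; Acumen 488 nm scan; pS6/PI ratio, % positive cells; rapamycin 7.5 nM = inhibition ref; PI count = viability.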
p53null 32C tox = selectivity test: cytotoxicity in p53 null cells, permissive temperature; H1299-neo p53 null cells, ATP luminescence, 24 h, 32C; Potency, µM (series often up to 46.1 µM), without a hit: at the top dose activity change, negative = cytotoxicity, usual class: cytotoxic; hit rate 0.62% among 55,000;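 also: potency is read from the fitted curve at half-maximal effect; 0% = DMSO only and -100% = full killing by 100 µM tamoxifen; nearly all actives have a fitted effect of over 55% in size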
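We seeded p53-null H1299-neo cells, incubated them overnight at 37C, and added compounds across a range up to 46 uM. After 24 hours at 32C, ATP reagent was applied for 20 min at room temperature and luminescence recorded.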
SKOV3 invasion = ovarian cancer metastasis inhibition, 3D TME model | hit rate 0.1% among 46,000 | Potency, µM (titrated, usually from 45.8 µM), inactives show at the highest dose activity change, negative = inhibition, most hits filed as inhibitors | SKOV3ip1-GFP adhesion/invasion on 3D omental model, fluorescence | AID 1963576;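 also: potency is read from the fitted curve at half-maximal effect; plate controls were DMSO wells for no effect and tomatine positive control wells for full effect; nearly all actives have a fitted effect of over 65% in size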
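A 3D layer of primary human omental fibroblasts, mesothelial cells, fibronectin and collagen I, grown 48 hr, received SKOV3ip1-GFP cells in serum-free medium plus compounds at 0.36-46 umol/L. After 2 hr RT and 16 hr 37 C, fixed adherent GFP cells were counted; normalized to DMSO and tomatine.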
S16 viability = toxic to S16 Pmp22-F2sN Schwann cells; Potency, µM (top dose mostly 57.5 µM), for the others: top-dose activity change, negative = cytotoxicity, most hits filed as cytotoxic; AID 1508642; hit rate 0.48% among 43,000; S16 Pmp22-F2sN Schwann cells (luciferase reporters placed in the Pmp22 gene) viability, CellTiter-Glo, 24 h; also: potency is read from the fitted curve at half-maximal effect; % is scaled to controls: 0 for no effect and ±100 for the full control effect; nearly all actives have a fitted effect of over 65% in size
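CellTiter-Glo counter-screen, qHTS, 1536-well. Cells: S16(c9) Pmp22-F2sN, 500-1,000/well in DMEM + 10% FBS. Cpd 23 nL pin transfer, 24 h, 37C/5% CO2. Read: luminescence, CCD imager.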
NLuc sat counter = counter-screen for PMP22 expression modulators: NanoLuc inhibition, saturating substrate | Potency, µM (series often up to 57.5 µM), without a hit: top-dose activity change, negative = inhibition, usual class: inhibitors | AID 1508638 | shares compounds with PMP22 txn | Secreted NLuc enzyme (filtered S16 cell medium), Nano-Glo luminescence | hit rate 4% among 690; also: potency is read from the fitted curve at half-maximal effect; % is scaled to controls: 0 for no effect and ±100 for the full control effect
NLuc Km counter = inhibits NanoLuc under Km conditions, PMP22 counter-screen. shares compounds with PMP22 txn. Potency, µM (highest dose often 57.5 µM), for the others: at the highest dose activity change, negative = inhibition, usual class: inhibitors. AID 1508639. secreted NLuc enzyme, coelenterazine luminescence, Km conditions. hit rate 5% among 690; also: potency is read from the fitted curve at half-maximal effect; % is scaled to controls: 0 for no effect and ±100 for the full control effect
FLuc counter = firefly luciferase enzyme inhibition artifact for PMP22 screen; shares compounds with PMP22 txn; 690 tested, under 10 active; Potency, µM (doses to about 57.5 µM), for the others: at the top dose activity, negative = inhibition, actives largely listed as inhibitors; purified P. pyralis FLuc, luminescence, 10 min; also: % of control where 0% means no effect
Target sequence (P08659 whole entry, looked up): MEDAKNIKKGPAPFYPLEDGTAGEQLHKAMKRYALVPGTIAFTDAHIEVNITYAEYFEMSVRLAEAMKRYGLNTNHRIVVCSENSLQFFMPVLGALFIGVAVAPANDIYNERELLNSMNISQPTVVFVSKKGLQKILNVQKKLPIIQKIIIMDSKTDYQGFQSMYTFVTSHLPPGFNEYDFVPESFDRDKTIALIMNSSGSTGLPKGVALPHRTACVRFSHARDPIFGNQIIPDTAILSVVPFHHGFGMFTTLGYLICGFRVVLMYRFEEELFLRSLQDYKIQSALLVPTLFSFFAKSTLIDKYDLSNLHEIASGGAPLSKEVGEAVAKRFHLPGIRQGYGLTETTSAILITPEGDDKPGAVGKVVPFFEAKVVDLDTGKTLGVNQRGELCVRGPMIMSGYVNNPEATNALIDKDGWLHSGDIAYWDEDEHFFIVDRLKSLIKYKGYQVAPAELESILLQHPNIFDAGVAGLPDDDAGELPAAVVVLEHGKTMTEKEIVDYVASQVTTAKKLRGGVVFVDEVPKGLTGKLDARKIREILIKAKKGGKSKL
S16 F2sN tox cnf = S16 Schwann cell cytotoxicity, confirmatory; shares compounds with PMP22 txn; S16 Schwann cells viability, CellTiter-Glo ATP luminescence, 24 h; AID 1508641; Potency, µM (doses to about 57.5 µM), without a hit: at the highest dose activity change, negative = viability loss, most hits filed as cytotoxic; hit rate 7% among 690; also: potency is read from the fitted curve at half-maximal effect; % is scaled to controls: 0 for no effect and ±100 for the full control effect
PMP22 txn cnf = confirmation of modulators of PMP22 gene transcription in S16 cells; shares compounds with PMP22 txn; S16 Schwann cells Pmp22-F2sN, dual luciferase, 24 h; Potency, µM (highest dose often 57.5 µM), for inactives: top-dose activity change, negative = inhibition, actives largely listed as inhibitors; hit rate 22% among 690; AID 1508646; active = clear falling dose curves in both reporters; inconclusive = both reporters move, but less clearly or upward; inactive = either reporter flat; the % is the FLuc reporter signal; also: potency is read from the fitted curve at half-maximal effect
PMP22 HiBiT cnf = confirmation of modulators of rat PMP22 protein expression; shares compounds with PMP22 txn; 95 tested, under 10 active; AID 1508647; Potency, µM (highest dose often 27.9 µM), without a hit: at the highest dose activity change, negative = inhibition, most hits filed as inhibitors; S16 Schwann cells Pmp22-HiBiT, luminescence, 48 h
Target sequence (P25094 whole entry, looked up): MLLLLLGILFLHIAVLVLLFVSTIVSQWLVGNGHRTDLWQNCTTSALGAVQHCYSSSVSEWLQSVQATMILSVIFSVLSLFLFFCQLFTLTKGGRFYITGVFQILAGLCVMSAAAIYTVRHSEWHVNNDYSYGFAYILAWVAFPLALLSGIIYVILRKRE
An asterisk follows results filed as active; i = inactive; ? = inconclusive; . = not tested or not shown. Most compounds without a hit are left out; they make up all but 3% or so of the library. Unless noted, calls follow the shape of the dose curve; as a rule, active = well fitted curve in the direction sought with a large enough effect; inconclusive = small, poorly fitted or top-dose-only effect, or another doubt; inactive = no such curve, though single readings can be large; an effect the other way counts as inactive or inconclusive.

SMILES | p53null 39C tox | PMP22 txn | mTORC1 inh | p53null 32C tox | SKOV3 invasion | S16 viability | NLuc sat counter | NLuc Km counter | FLuc counter | S16 F2sN tox cnf | PMP22 txn cnf | others
COc1ccc(C(=O)CC2(O)C(=O)N(Cc3cccc(C(F)(F)F)c3)c3ccccc32)cc1 (configuration not stated) | ? | ? | ? | 15% | i | ? | . | . | . | . | .
Cc1nc2cccnc2n1C1CCN(S(=O)(=O)c2ccc(C(C)C)cc2)CC1 | 24% | 17µM* | -23% | 29% | -2% | ? | -14% | 3% | 4% | -11% | -33%
CCOc1ccccc1NC(=O)CSc1nnc2[nH]c(=O)cc(-c3ccccc3)n12 | 26% | -46% | -1% | ? | -1% | -6% | . | . | . | . | .
O=C(Nc1ccccc1C(F)(F)F)N1CCN(c2ccc3nnc(-c4ccc(F)cc4)n3n2)CC1 | 15% | 16µM* | -2% | 27% | -19% | -7% | -18% | -4% | -9% | -10% | ?
C[C@H](NC(=O)C(=O)Nc1ccccc1C(C)(C)C)C(=O)N[C@@H](CC(=O)O)C(=O)COc1c(F)c(F)cc(F)c1F | . | . | . | . | 14% | . | . | . | . | . | .
CCOC(=O)c1ccc(NC(=O)Cc2ccc(-n3c(CC)nc4cccnc43)cc2)cc1 | 8% | ? | -10% | -4% | -4% | 17% | -16% | ? | -14% | ? | 13%
COC(=O)c1c(-c2ccc(Cl)cc2)noc1N1CCN(c2cccc(OC)c2)CC1 | 11% | 7µM* | 4% | -6% | -23% | ? | ? | -5% | 4% | 5% | 12µM*
CO[C@@H]1C(N(C)C(=O)c2ccccc2)C[C@H]2O[C@]1(C)n1c3ccccc3c3c4c(c5c6ccccc6n2c5c31)C(=O)NC4=O (some centres not stated) | . | . | . | . | -8% | . | . | . | . | . | .
COc1ccc(-c2onc(C)c2C)cc1S(=O)(=O)NCc1ccc(C)o1 | -8% | 8.9µM* | -10% | 9% | -17% | -13% | -3% | 1% | 10% | -10% | ?
Cc1ccc(/C=C/c2onc(C)c2S(=O)(=O)N2CCC(C(=O)Nc3cccc(C#N)c3)CC2)cc1 | -4% | 12µM* | -16% | 12% | i | 18% | -2% | 7% | 7% | 14% | -16%
COc1ccc(NC(=O)Cn2c(=O)c3cccn3c3ccccc32)cc1 | 68% | 7% | -19% | 6% | 13% | 5% | . | . | . | . | .
Cc1ccc(CNC(=O)c2ccc(Cn3c(=O)c4ccccc4n(CC(=O)Nc4ccc(C)cc4C)c3=O)cc2)cc1 | ? | 14µM* | -3% | -10% | i | -24% | -1% | 4% | 0% | ? | ?
Cc1ccc(-n2c(SCc3cccc(F)c3)nc3[nH]ncc3c2=O)cc1C | 11% | ? | 1% | 19% | 4% | ? | . | . | . | . | .
COc1ccc(-c2noc(CSc3nnc(C)n3-c3ccc(C)cc3)n2)cc1 | -7% | ? | -15% | -9% | 1% | ? | . | . | . | . | .
Cc1ccc(C(=O)Nc2ccc(S(=O)(=O)N3CCC(c4nc5ccccc5s4)CC3)cc2)cc1 | -9% | 12µM* | 2% | -6% | -13% | 8% | 0% | 5% | 6% | -47% | 15µM* | PMP22 HiBiT cnf=?
COc1ccnc2[nH]cc(C(=O)C(=O)N3CCN(C(=O)c4ccccc4)C[C@@H]3C)c12 | . | . | . | . | -8% | . | . | . | . | . | .
CCOc1ccccc1Nc1sc(C(=O)c2ccc(Cl)cc2)c(N)c1C#N | 11% | 15µM* | -3% | -7% | 13% | 1% | 0% | 4% | -2% | 1% | -2%
Cc1ccc(-n2nc3c(N4CCC(C(=O)NCCC(C)C)CC4)nnc(C)c3c2C)cc1 | ? | 6.2µM* | -2% | 26% | 6% | -27% | -9% | -3% | 1% | -7% | ?
COc1ccc(-c2noc(CSc3nnc(-c4ccncc4)n3-c3ccccc3)n2)cc1 | -9% | 14µM* | -7% | -2% | i | ? | ? | ? | -22% | -13% | 6.1µM*
CCOc1cc(C(=O)Nc2ccc(Cl)c(-c3nc4ccccc4[nH]3)c2)cc(OCC)c1OCC | . | . | . | . | 3% | . | . | . | . | . | .
Cc1ccc(Cl)cc1NC(=O)Cn1c(=O)cc(C)c2c(C)nn(C)c21 | -4% | 19µM* | -17% | -5% | 15% | 19% | -15% | -14% | 4% | -21% | -27%
COc1ccc(-c2onc(C)c2C)cc1S(=O)(=O)Nc1cc(Cl)ccc1C | -2% | ? | 0% | 13% | -4% | -17% | ? | ? | -3% | -16% | ?
CCC1=Nc2cc(C(=O)NCCCOC)ccc2Sc2ccc(Br)cc21 | ? | 1.3µM* | ? | 6% | i | 1% | -11% | -5% | 8% | ? | ? | PMP22 HiBiT cnf=?
Cc1c(C(=O)OC2CCCCC2)[nH]c2c1C(=O)CC(c1ccccc1)C2 (configuration not stated) | -10% | 13µM* | -18% | -13% | -6% | 3% | -4% | 1% | 0% | -10% | ?
NCc1c[nH]c(=S)n1[C@H]1CCc2c(F)cc(F)cc2C1 | . | . | . | . | 32% | . | . | . | . | . | .
Cc1cccc(C)c1NC(=O)Cn1c(=O)n(Cc2ccc(C(=O)NCc3ccco3)cc2)c(=O)c2sccc21 | ? | ? | ? | ? | -23% | -10% | . | . | . | . | .
CCC(CC)[C@H](NC(C)=O)[C@@H]1[C@H](O)[C@@H](C(=O)O)C[C@@H]1N=C(N)N | . | . | . | . | -21% | . | . | . | . | . | .
